Structures are written as SMILES. The whole screen tested about 95,000 compounds, of which about 460 (0.48%) were called active. The sample holds actives, similar compounds and a random draw of the others, so the mix is not that of the screen. Unmarked numbers belong to inactive results.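 The calls were made as follows: active = inhibition above the batch mean plus 3 SD, with images confirmed as a hit by eye (cut at about 37% in these data); inconclusive = inhibition above that limit but hit not confirmed in images; inactive = inhibition not above that limit.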

The test is described as follows: inhibitors of TNFa-induced VCAM1 expression, primary screen, imaging, HUVEC, TNFa stimulus, immunofluorescence (AID 802).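 Also: 0% = TNF-stimulated DMSO wells and 100% = unstimulated control wells.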 As to conditions: HUVEC TNFa-induced VCAM-1 immunofluorescence, high-content imaging; at 2 µM; stronger effect = higher value.
Turning to `O=C(/C=C/Nc1ccccc1)c1cnc(-c2ccccc2)s1`, the inhibition was -1.5%.
Next, `Cc1cc(-c2ccccc2)nc(N2CCC(C(=O)NC34CC5CC(CC(C5)C3)C4)CC2)n1`: -5.8%; `O=C1Cc2ccccc2Sc2ccc(Cl)cc21`: 10%.
Take `CCOC(=O)Cc1csc(NC(=O)CSc2nnc(-c3cccnc3)n2Cc2ccco2)n1`: the inhibition is 15.6%.
Next, `O=C(Nc1ccccc1)c1ccccc1NC(=O)C(F)(F)F`: -10.4%; `CCOc1ccc(NC(=O)Nc2cc(C)ccc2OC)cc1`: 11.7%; `COc1ccc(OC)c(/C=N/NC(=O)CSc2nnc(C)n2-c2ccccc2)c1`: 0.9%.
Next, `Cc1c(NC(=O)/C=C/C(=O)O)cccc1[N+](=O)[O-]`: 3.3%; `Cc1ccccc1N1CCN(CCCOc2ccc3c(C)cc(=O)oc3c2)CC1`: -7.7%.
The value for `O=C(Cn1ccc([N+](=O)[O-])n1)NCc1cccs1` was 7.9%; that for `O=C(c1ccccc1)C(Cn1cncn1)C(Sc1ccccc1)c1ccccc1` (stereo not given) was 0.1%; that for `Cc1nc([N+](=O)[O-])nn1C12CC3CC(CC(Br)(C3)C1)C2` was 11.3%.
As to `Cc1ccc(F)cc1NC(=O)c1ccc2c(c1)OCO2`, the inhibition was 96.8% (active).
Next, `NS(=O)(=O)c1cccnc1Nc1cccc(Cl)c1`: -4.5%; `C=CCn1c(SCC(=O)c2ccc(Br)cc2)nnc1C(C)NC(=O)Cc1ccc(OC)cc1` (stereo not given): 12.4%; `C=CCOC(=O)C1=C(C)NC(C)=C(C(=O)OCC=C)C1c1cccs1`: 3.8%.
The value for `CC(=O)Nc1ccccc1OC(=O)N1CCOCC1` was -16.3%; that for `Cc1cc2cc(CNC(=O)c3cccs3)ccc2[nH]1` was 11.4%; that for `COc1ccc(C2C(C(C)=O)=C(O)C(=O)N2c2nccs2)cc1` (stereo not given) was 12.3%.
With `O=C(Nc1cc2c3c(c1)C1CCCC1CN3CC1CCCC21)c1ccc([N+](=O)[O-])cc1` (stereo not given), the inhibition is 3%.
The value for `COc1ccc(CCNC(=O)CSc2nnc(-c3cccc(F)c3)o2)cc1OC` was 11.2%; that for `COc1ccc(-c2nnc(SCC(=O)NC3CCCCC3)o2)cc1OC` was 87.2% (active).
Next, `CC(=O)c1cccc(NC(=O)C2CCCN2S(=O)(=O)c2cccc3nsnc23)c1` (stereo not given): -0.5%.
The value for `Cc1cccc(N=C2NC(=O)CS2)c1C` was 97.1% (active); that for `CCc1ccc(/C=N/NC(=O)c2ccc(OC3CCCC3)cc2)s1` was -3.5%; that for `COc1cccc(NC(=O)Cc2ccc(C)cc2)c1` was 3.7%.
For `O=C(c1ccccn1)c1ncc(C(F)(F)F)cc1Cl`, the inhibition is 2.2%.
The value for `c1ccc(Nc2nc(N3CCOCC3)c3ccccc3n2)cc1` was -8.6%; that for `CCC(=O)Nc1cccc(NC(=O)c2cccnc2)c1` was 7.8%; that for `CC(=O)c1cn(CCCCCCCCCCn2cc(C(C)=O)c(=O)[nH]c2=O)c(=O)[nH]c1=O` was 5.5%.
Regarding `COc1ccc(C(=O)Nc2nc(-c3ccc(S(=O)(=O)N4CCOCC4)cc3)cs2)cc1`, the inhibition was -4.5%.
The value for `Cc1cccc2c(=O)n3c(nc12)CCCCC3` was 13.3%; that for `Cc1cccc(NC(=O)C(C)N2C(=O)C3C4CC(C(Br)C4Br)C3C2=O)c1` (stereo not given) was 8.5%.
Consider `C/C(=C\C(=O)c1ccccc1)Nc1cccc(O)c1`, for which the inhibition was -2.3%.
Next, `COc1cc(/C=C2\SC(=S)N(Nc3ncc(C(F)(F)F)cc3Cl)C2=O)cc(OC)c1OC`: 14.4%; `CCCOC(=O)c1[nH]c2c(c1C)C(=O)CC(c1cccs1)C2` (stereo not given): 65% (active); `CCc1cc(C(c2ccccc2OC)N2CCOCC2)c(NC(=O)c2ccccc2)s1` (stereo not given): 3.5%.
For `Cc1cc(NC(=O)CS(=O)(=O)c2cn(C)c3ccccc23)no1`, the inhibition was 28.9%.
For the compound `Cc1ccc(C2C(C#N)C(C#N)N3CCCN23)cc1` (stereo not given), the inhibition was -8%.
The value for `CCn1c(SCC(=O)Nc2ccc(S(=O)(=O)Nc3onc(C)c3C)cc2)nnc1-c1ccccc1` was 6.4%.
Consider `CCOc1ccc(-n2c(N)c(C(=O)NCC3CCCO3)sc2=S)cc1` (stereo not given), for which the inhibition is -3.3%.
Next, `CCCNC(=O)NCc1ccc(N2CCCC2=O)cc1`: 3.5%.
For the compound `Cc1nnsc1S(=O)(=O)Cc1ccccc1Cl`, the inhibition was 1.2%.
Next, `CCOC(=O)c1c(N=CN(C)C)c(C#N)c2n1CCCC2`: 8.7%; `NC(=O)COc1ccc(/C=N/NC(=O)C2CCCN2S(=O)(=O)c2ccc(Cl)cc2)cc1` (stereo not given): 17.1%; `CC(C)(C)OC(=O)c1c(N)n(CCCN2CCCC2=O)c2nc3ccccc3nc12`: -22.1%.
Regarding `CC(C)c1nc(N2CCOCC2)c(C#N)c2c1COC(C)(C)C2`, the inhibition is -40.7%.
Next, `O=C(/C=C/c1ccco1)Nc1cccc(-c2nc3ccccc3[nH]2)c1`: 9.8%.
`CC1CC(C)CN(S(=O)(=O)c2cccc(C(=O)N3C(=O)c4cccc(N)c4C3=O)c2)C1` (stereo not given): the inhibition was -20.1%.
In the case of `Cc1ccc(-n2nc3ccc(NC(=O)/C=C/c4ccco4)cc3n2)cc1C`, the inhibition is 46.8% (active).
The value for `Cc1ccc(Nc2nc(C)cc(C)c2C(N)=O)cc1` was 7.1%; that for `CCOc1ccccc1N=C1NC(=O)CS1` was -6.9%; that for `O=S(=O)(Cc1cc(Sc2ccccc2)nc(-c2ccccc2)n1)c1ccccc1` was -28.4%.
Next, `CC1(C)Cc2c(C#N)c(SCc3nc4ccccc4[nH]3)nc(N3CCOCC3)c2CO1`: 7.1%; `COC(=O)c1cc(OC)c(OC)cc1NC(=O)CSc1ccc(C)cc1`: -25%.
The value for `COC(=O)C1C(=O)c2c([nH]c(C(=O)OCCSC)c2C)CC1C` (stereo not given) was 1.9%.
Take `O=S(=O)(/N=C(/Nc1ccccn1)c1ccccc1)c1ccc(Cl)cc1`: the inhibition was 0.3%.
With `COc1ccc(CC(=O)Nc2ccc(-c3nnc(-c4ccc(C)cc4)o3)cc2)cc1`, the inhibition is -1.2%.
The value for `Cc1cccc(C)c1NC1=NC(=S)N(c2ccc(N(C)C)cc2)C1(C)C` was -2.5%.
On to `O=C(OC1CCCCC1=O)c1cccc(S(=O)(=O)NCc2ccccc2)c1` (stereo not given), for which the inhibition was -3.3%.

What is called inhibition is the change of the read-out against control, counted positive when it falls.

(Values after PubChem BioAssay AID802 (Columbia University Molecular Screening Center, 2007).)
